# In the supplement of paper PMC12282887:
# ± gives the standard deviation of the averaged measurements.
# How the values were obtained:
# Assay in all cases: promoter activity interaction Z-score (Lux/OD deviation from empty-vector control); higher = stronger promoter induction by the compound
# [1] = tested on: E. coli BW25113 acrABp lux reporter
# In short: (§1)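 Wild-type E. coli BW25113 and three single-gene deletion strains, each carrying a low-copy luxCDABE promoter reporter, were grown at 37°C in 40 µl LB Lennox per well of a 384-well plate. Every compound was applied at four 1:2 dilutions in biological duplicates, and OD600 and luminescence were read every 30 min for 12 h. Integration covered 0–8 h for wild type and 1–9 h for deletion strains, and wells under 10% of the median growth value were removed. Scores are Z-transformed residuals of growth-normalised luminescence fitted against a control.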
# [2] = tested on: E. coli BW25113 marRABp lux reporter
# In short: as §1
# [3] = tested on: E. coli BW25113 micFp lux reporter
# In short: as §1
# [4] = tested on: E. coli BW25113 ompFp lux reporter
# In short: as §1
# [5] = tested on: E. coli BW25113 robp lux reporter
# In short: as §1
# [6] = tested on: E. coli BW25113 soxSp lux reporter
# In short: as §1
# [7] = tested on: E. coli BW25113 tolCp lux reporter
# In short: as §1
# [8] = 24.5 µg/ml, genetic background: wild type
# [9] = 24.5 µg/ml, genetic background: ΔmarA
# [10] = 24.5 µg/ml, genetic background: Δrob
# [11] = 24.5 µg/ml, genetic background: ΔsoxS
# [12] = 49.1 µg/ml, genetic background: wild type
# [13] = 49.1 µg/ml, genetic background: ΔmarA
# [14] = 49.1 µg/ml, genetic background: Δrob
# [15] = 49.1 µg/ml, genetic background: ΔsoxS
# [16] = 98.1 µg/ml, genetic background: wild type
# [17] = 98.1 µg/ml, genetic background: ΔmarA
# [18] = 98.1 µg/ml, genetic background: Δrob
# [19] = 98.1 µg/ml, genetic background: ΔsoxS
# [20] = 196.3 µg/ml, genetic background: wild type
# [21] = 196.3 µg/ml, genetic background: ΔmarA
# [22] = 196.3 µg/ml, genetic background: Δrob
# [23] = 196.3 µg/ml, genetic background: ΔsoxS
structure (smiles),measurement,setting,value
C[C@H](CCC(=O)O)[C@H]1CC[C@H]2[C@@H]3CC[C@@H]4C[C@H](O)CC[C@]4(C)[C@H]3C[C@H](O)[C@]12C [Deoxycholic acid],promoter activity interaction Z-score,[1]; [8],-0.00545 ± 0.031
same,promoter activity interaction Z-score,[1]; [9],1.57 ± 0.29
same,promoter activity interaction Z-score,[1]; [10],-0.132 ± 0.14
same,promoter activity interaction Z-score,[1]; [11],-0.386 ± 0.27
same,promoter activity interaction Z-score,[1]; [12],-0.226 ± 0.0089
same,promoter activity interaction Z-score,[1]; [13],0.503 ± 0.52
same,promoter activity interaction Z-score,[1]; [14],-0.0467 ± 0.16
same,promoter activity interaction Z-score,[1]; [15],-0.057 ± 0.47
same,promoter activity interaction Z-score,[1]; [16],0.106 ± 0.28
same,promoter activity interaction Z-score,[1]; [17],1.38 ± 1.5
same,promoter activity interaction Z-score,[1]; [18],-0.154 ± 0.21
same,promoter activity interaction Z-score,[1]; [19],0.252 ± 0.27
same,promoter activity interaction Z-score,[1]; [20],-0.41 ± 0.14
same,promoter activity interaction Z-score,[1]; [21],0.181 ± 0.34
same,promoter activity interaction Z-score,[1]; [22],-0.162 ± 0.13
same,promoter activity interaction Z-score,[1]; [23],-0.502 ± 0.59
same,promoter activity interaction Z-score,[2]; [8],-0.31 ± 0.18
same,promoter activity interaction Z-score,[2]; [9],-0.0533 ± 0.055
same,promoter activity interaction Z-score,[2]; [10],-0.148 ± 0.14
same,promoter activity interaction Z-score,[2]; [11],-0.343 ± 0.17
same,promoter activity interaction Z-score,[2]; [12],-0.0619 ± 0.22
same,promoter activity interaction Z-score,[2]; [13],-0.261 ± 0.22
same,promoter activity interaction Z-score,[2]; [14],-0.128 ± 0.13
same,promoter activity interaction Z-score,[2]; [15],-0.203 ± 0.24
same,promoter activity interaction Z-score,[2]; [16],-0.0956 ± 0.065
same,promoter activity interaction Z-score,[2]; [17],-0.111 ± 0.12
same,promoter activity interaction Z-score,[2]; [18],-0.283 ± 0.077
same,promoter activity interaction Z-score,[2]; [19],-0.336 ± 0.16
same,promoter activity interaction Z-score,[2]; [20],-0.225 ± 0.38
same,promoter activity interaction Z-score,[2]; [21],-0.118 ± 0.15
same,promoter activity interaction Z-score,[2]; [22],-0.197 ± 0.065
same,promoter activity interaction Z-score,[2]; [23],-0.366 ± 0.062
same,promoter activity interaction Z-score,[3]; [8],-0.343 ± 0.23
same,promoter activity interaction Z-score,[3]; [9],0.0199 ± 0.11
same,promoter activity interaction Z-score,[3]; [10],0.0283 ± 0.0044
same,promoter activity interaction Z-score,[3]; [11],-0.264 ± 0.083
same,promoter activity interaction Z-score,[3]; [12],-0.355 ± 0.065
same,promoter activity interaction Z-score,[3]; [13],0.175 ± 0.087
same,promoter activity interaction Z-score,[3]; [14],-0.0435 ± 0.061
same,promoter activity interaction Z-score,[3]; [15],-0.146 ± 0.02
same,promoter activity interaction Z-score,[3]; [16],0.114 ± 0.12
same,promoter activity interaction Z-score,[3]; [17],0.0675 ± 0.083
same,promoter activity interaction Z-score,[3]; [18],-0.0555 ± 0.049
same,promoter activity interaction Z-score,[3]; [19],0.221 ± 0.023
same,promoter activity interaction Z-score,[3]; [20],0.0636 ± 0.083
same,promoter activity interaction Z-score,[3]; [21],0.21 ± 0.12
same,promoter activity interaction Z-score,[3]; [22],-0.134 ± 0.011
same,promoter activity interaction Z-score,[3]; [23],-0.044 ± 0.02
same,promoter activity interaction Z-score,[4]; [8],-0.553 ± 0.23
same,promoter activity interaction Z-score,[4]; [9],-1.03 ± 0.14
same,promoter activity interaction Z-score,[4]; [10],-0.889 ± 0.033
same,promoter activity interaction Z-score,[4]; [11],-0.771 ± 0.0099
same,promoter activity interaction Z-score,[4]; [12],-0.241 ± 0.37
same,promoter activity interaction Z-score,[4]; [13],-0.568 ± 0.061
same,promoter activity interaction Z-score,[4]; [14],-0.421 ± 0.46
same,promoter activity interaction Z-score,[4]; [15],-0.619 ± 0.45
same,promoter activity interaction Z-score,[4]; [16],0.192 ± 0.079
same,promoter activity interaction Z-score,[4]; [17],-1.07 ± 0.24
same,promoter activity interaction Z-score,[4]; [18],-0.618 ± 0.14
same,promoter activity interaction Z-score,[4]; [19],-0.316 ± 0.15
same,promoter activity interaction Z-score,[4]; [20],-0.117 ± 0.52
same,promoter activity interaction Z-score,[4]; [21],-0.473 ± 0.02
same,promoter activity interaction Z-score,[4]; [22],-0.582 ± 0.058
same,promoter activity interaction Z-score,[4]; [23],-0.78 ± 0.4
same,promoter activity interaction Z-score,[5]; [8],0.346 ± 0.23
same,promoter activity interaction Z-score,[5]; [9],-0.527 ± 0.51
same,promoter activity interaction Z-score,[5]; [10],0.184 ± 0.84
same,promoter activity interaction Z-score,[5]; [11],-0.0515 ± 0.27
same,promoter activity interaction Z-score,[5]; [12],0.0327 ± 0.23
same,promoter activity interaction Z-score,[5]; [13],0.517 ± 0.54
same,promoter activity interaction Z-score,[5]; [14],0.31 ± 0.44
same,promoter activity interaction Z-score,[5]; [15],0.767 ± 0.39
same,promoter activity interaction Z-score,[5]; [16],0.553 ± 0.54
same,promoter activity interaction Z-score,[5]; [17],0.501 ± 0.48
same,promoter activity interaction Z-score,[5]; [18],0.729 ± 1.3
same,promoter activity interaction Z-score,[5]; [19],-0.0126 ± 0.038
same,promoter activity interaction Z-score,[5]; [20],0.502 ± 0.87
same,promoter activity interaction Z-score,[5]; [21],0.13 ± 0.13
same,promoter activity interaction Z-score,[5]; [22],-0.399 ± 0.066
same,promoter activity interaction Z-score,[5]; [23],0.439 ± 0.14
same,promoter activity interaction Z-score,[6]; [8],0.0465 ± 0.031
same,promoter activity interaction Z-score,[6]; [9],-0.0486 ± 0.044
same,promoter activity interaction Z-score,[6]; [10],0.0418 ± 0.059
same,promoter activity interaction Z-score,[6]; [11],-0.115 ± 0.036
same,promoter activity interaction Z-score,[6]; [12],0.0154 ± 0.03
same,promoter activity interaction Z-score,[6]; [13],-0.092 ± 0.13
same,promoter activity interaction Z-score,[6]; [14],-0.0215 ± 0.03
same,promoter activity interaction Z-score,[6]; [15],-0.228 ± 0.12
same,promoter activity interaction Z-score,[6]; [16],0.124 ± 0.18
same,promoter activity interaction Z-score,[6]; [17],-0.348 ± 0.085
same,promoter activity interaction Z-score,[6]; [18],-0.0505 ± 0.11
same,promoter activity interaction Z-score,[6]; [19],-0.203 ± 0.29
same,promoter activity interaction Z-score,[6]; [20],-0.0569 ± 0.038
same,promoter activity interaction Z-score,[6]; [21],-0.335 ± 0.053
same,promoter activity interaction Z-score,[6]; [22],-0.26 ± 0.051
same,promoter activity interaction Z-score,[6]; [23],-0.515 ± 0.0068
same,promoter activity interaction Z-score,[7]; [8],0.918 ± 0.69
same,promoter activity interaction Z-score,[7]; [9],0.218 ± 0.13
same,promoter activity interaction Z-score,[7]; [10],1.08 ± 1.6
same,promoter activity interaction Z-score,[7]; [11],0.883 ± 0.56
same,promoter activity interaction Z-score,[7]; [12],0.21 ± 0.56
same,promoter activity interaction Z-score,[7]; [13],0.972 ± 1.2
same,promoter activity interaction Z-score,[7]; [14],0.2888 ± 0.00083
same,promoter activity interaction Z-score,[7]; [15],-0.388 ± 0.38
same,promoter activity interaction Z-score,[7]; [16],0.816 ± 0.38
same,promoter activity interaction Z-score,[7]; [17],0.304 ± 0.81
same,promoter activity interaction Z-score,[7]; [18],0.00196 ± 0.37
same,promoter activity interaction Z-score,[7]; [19],1.18 ± 1.1
same,promoter activity interaction Z-score,[7]; [20],-0.28 ± 1.4
same,promoter activity interaction Z-score,[7]; [21],-0.467 ± 0.27
same,promoter activity interaction Z-score,[7]; [22],-0.148 ± 0.072
same,promoter activity interaction Z-score,[7]; [23],-0.718 ± 1.1
